Bioassay records as filed in PubChem BioAssay.
The list is not random: actives were taken first. Their share in the collection is about 7.3%.
FLuc counter: qHTS profiling assay for firefly luciferase inhibitor/activator using purifed enzyme and Km concentrations of substrates (counterscreen for miR-21 project); Potency, µM (top dose mostly 57.5 µM), for the others: at the top dose activity change, negative = inhibition, most hits filed as inhibitors; 6.9% of 360,000 active; Luciferin 4-monooxygenase (Photinus pyralis), P08659; purified FLuc, Km substrates, luminescence inhibition;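 note: plate controls were vehicle for no effect and reference inhibitor for full effect; nearly all actives have a fitted effect of over 55% in size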
Target sequence (P08659 whole entry, looked up): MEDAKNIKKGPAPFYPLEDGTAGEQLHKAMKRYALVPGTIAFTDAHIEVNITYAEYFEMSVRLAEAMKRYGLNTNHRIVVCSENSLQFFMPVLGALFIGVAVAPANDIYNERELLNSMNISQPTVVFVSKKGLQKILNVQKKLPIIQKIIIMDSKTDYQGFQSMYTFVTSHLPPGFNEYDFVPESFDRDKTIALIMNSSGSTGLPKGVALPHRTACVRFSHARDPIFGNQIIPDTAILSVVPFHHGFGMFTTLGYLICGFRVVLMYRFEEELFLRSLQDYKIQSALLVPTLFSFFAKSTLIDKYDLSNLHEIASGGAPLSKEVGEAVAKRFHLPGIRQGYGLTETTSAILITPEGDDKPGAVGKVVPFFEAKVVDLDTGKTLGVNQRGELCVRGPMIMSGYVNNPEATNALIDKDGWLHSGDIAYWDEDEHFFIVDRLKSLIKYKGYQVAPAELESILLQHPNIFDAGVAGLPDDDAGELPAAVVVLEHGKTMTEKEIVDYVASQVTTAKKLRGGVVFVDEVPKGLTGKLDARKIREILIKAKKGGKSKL
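Purified P. pyralis luciferase, 10 nM final, with Km-level 10 uM D-luciferin and 10 uM ATP in 50 mM Tris acetate pH 7.5, 10 mM Mg acetate, 0.01% Tween-20, 0.05% BSA; 6-point qHTS titration about 60 µM downward; luminescence read.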
KinaseGlo FLuc: Counterscreen for Luciferase (Kinase-Glo TM) Inhibition; Kinase-Glo luciferase, ATP luminescence, 8 min; Potency, µM (titrated, usually from 38.3 µM), for the others: at the top dose activity change, negative = inhibition, most hits filed as inhibitors; 0.28% of 200,000 active; note: % is set by controls: 0 for no effect and ±100 for the full control effect; nearly all actives have a fitted effect of over 60% in size
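Recombinant Kinase-Glo luciferase, 10 uM ATP (linear range), luciferin; imidazole pH 7.2 / KCl / MgCl2 / Tween / BSA buffer; 8 min RT; luminescence.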
Rab9 prom act: qHTS Assay for Rab9 Promoter Activators. AID 485297, 2010. Potency, µM (titrated, usually from 9.22 µM), without a hit: at the top dose activation, negative = inhibition, usual class: activators. Huh7 Rab9 promoter-luciferase reporter, luminescence, 24 h. 2.8% of 320,000 active; note: % of control where 0% means no effect; nearly all actives have a fitted effect of over 60% in size
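Stable Rab9-luc Huh7, 1500 cells/well, 2 h settle; cmpd in DMSO, 24 h, 37 °C/5% CO2; luciferase reagent 10 min RT; luminescence.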
SMN2 splice enh: qHTS Assay for Enhancers of SMN2 Splice Variant Expression; Potency, µM (top dose mostly 46.1 µM), without a hit: at the highest dose activity change, positive = activation, actives largely listed as activators; 2.8% of 210,000 active; HEK293 SMN2-luciferase splicing reporter, luminescence, 30-36 h; note: % of control where 0% means no effect; nearly all actives have a fitted effect of over 55% in size
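HEK293 cells carry an SMN2 minigene-luciferase reporter in which exon 7 inclusion puts luciferase in frame. Cells were seeded at 2000 cells/well, attached for 10-12 hours, then exposed to compounds for 30-36 hours at 37C before ONE-Glo luminescence.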
ELG1 genotox: qHTS screen for small molecules that induce genotoxicity in human embryonic kidney (HEK293T) cells expressing luciferase-tagged ELG1; 1.3% of 330,000 active; Potency, µM (highest dose often 46 µM), for inactives: top-dose activity change, positive = activation, most hits filed as activators; AID 504466, 2011; HEK293T ELG1-luciferase reporter, luminescence, 16 h; note: % of control where 0% means no effect; nearly all actives have a fitted effect of over 60% in size
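Genotoxicity was scored as increased ELG1-luciferase reporter signal, measured by ONE-Glo luminescence (30 min, room temperature). Compound or vehicle exposure of the HEK293T reporter cells lasted 16 hr at 37°C.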
NPC1 promoter act: qHTS Assay for NPC1 Promoter Activators; Potency, µM (highest dose often 9.22 µM), for the others: top-dose activation, hits mostly activators; Huh7 NPC1 promoter luciferase reporter, 24 h; 2.4% of 320,000 active; note: % of control where 0% means no effect; nearly all actives have a fitted effect of over 60% in size
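Stable NPC1-promoter luciferase Huh7 line; cpd (DMSO) 24 h, 37 °C, 5% CO2; Amplite luciferase reagent 10 min RT; luminescence readout. qHTS format.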
Active calls of the source: *; ? = inconclusive; . = not tested or not shown; [ ] = remark or other dose. Calls come from the whole dose curve; as a rule, active = well fitted curve in the direction sought with a large enough effect; inconclusive = small, poorly fitted or top-dose-only effect, or another doubt; inactive = no such curve, though single readings can be large; an effect the other way counts as inactive or inconclusive. Potency is the fitted concentration of half-maximal effect.

SMILES	FLuc counter	KinaseGlo FLuc	Rab9 prom act	SMN2 splice enh	ELG1 genotox	NPC1 promoter act
Cc1ccc(OCCCN2C(=O)C(=O)c3cccc(C)c32)cc1	24µM*	-1%	7%	-22%	-1%	1%
Fc1ccccc1COc1cccc(/C=N/n2cnnc2)c1	3%	-1%	8%	0%	4%	11%
CCc1ccc(/C=N/NC(=O)Cc2cccn2C)cc1	24µM*	.	?	.	15%	?
O=c1cc(-c2ccc(O)cc2)oc2cc(O)ccc12	.	-17%	.	?	.	.
COc1ccc(/C(N)=N/OC(=O)Cc2ccccc2OC)cc1	?	1%	1%	-10%	2%	15%
Cc1cccc(Nc2nnc(SCC(=O)NCC3CCCO3)s2)c1 (centres undefined)	.	.	.	.	4%	.
Cc1ccc(Cc2cnc(NC(=O)C3CCCO3)s2)cc1 (centres undefined)	3µM*	-2%	1.3µM*	14µM*	?	1.1µM*
CCOc1ccc(NC(=O)CN(C)S(=O)(=O)c2ccc3c(c2)c(=O)n(C)c(=O)n3C)cc1	-8%	.	.	-3%	.	.
COc1cccc(C(=O)Nc2nnc(SCC(=O)Nc3ccc(NC(C)=O)cc3)s2)c1	0.48µM*	.	3.5µM*	.	?	2.8µM*
CC1=NOC(=O)/C1=C\c1ccc(-c2ccc(Br)cc2)o1	8.5µM*	-8%	-3%	-41%	-3%	-11%
CC(=O)Nc1cccc(-c2nc(-c3ccccc3)no2)c1	2.4µM*	.	.	.	.	.
O=C(NCc1cccnc1)C(=O)Nc1nc2ccccc2s1	15µM*	0%	22%	-13%	?	14%
Nc1cc(-c2ccc(Cl)cc2)nn1-c1ccccc1	6µM*	-9%	3.2µM*	14µM*	?	3.2µM*
CC1CCN(CC[S-])CC1.O.O.[Cl][Pt]	.	-5%[7.66 µM]	.	-4%[9.22 µM]	.	.
COc1cc2ccc([C@H](C)NCC#N)cc2cc1OC	.	-2%[7.66 µM]	.	-7%[9.22 µM]	.	.
Cc1ccc2nc(NC(=O)c3cccc(-c4cc5ccccc5oc4=O)c3)sc2c1	21µM*	-1%	?	0%	?	?
Clc1ccc(-c2cc(COc3ccccc3)on2)cc1	11µM*	2%	?	?	-16%	15%
COCCn1c(C)cc(C2=NNC(=Nc3ccc(Cl)cc3Cl)SC2)c1C	?	-7%	3%	-31%	-1%	1%
CC(C)(C)C(=O)Nc1nnc(SCc2cccc(F)c2)s1	19µM*	-3%	2µM*	?	15%	?
Cc1cccc(C(=O)NCC(=O)OCc2cc(=O)n3nc(CC(C)C)sc3n2)c1	-3%	.	.	.	.	.
Cc1cc2ccccc2c(=O)[nH]1	1%	-1%	-3%[1.84 µM]	14%	5%	-4%
O=C(Nc1ccccn1)c1ccc(C(=O)c2ccccc2)cc1	4.3µM*	.	2.5µM*	.	4.6µM*	3.5µM*
CC(C)c1ccc(-c2cc(C(=O)N3CCOCC3)c3cc(Br)ccc3n2)cc1	9.5µM*	.	21%	.	-9%	3%
O=C(Nc1cccs1)Nc1ccc(Br)cc1F	12µM*	-8%	-1%	0%	1%	1%
Cn1cc(SCC(=O)Nc2nccs2)c2ccccc21	12µM*	-2%	?	11µM*	21µM*	?
SMILES	FLuc counter	KinaseGlo FLuc	Rab9 prom act	SMN2 splice enh	ELG1 genotox	NPC1 promoter act
O=C(OCC(=O)N1CCc2ccccc2C1)c1ccc(OC(F)F)cc1	-2%	.	-4%	.	1%	2%
COC(=O)c1ccc(-c2ncc(-c3cccc4ccccc34)o2)cc1	?	3%	1.8µM*	11µM*	4%	?
Cc1ccc(CN2CCCn3nc(C(=O)NCc4cc(C)ccc4C)cc3C2=O)cc1	-15%	.	.	.	.	.
CC(=O)Nc1nc(CC(=O)c2ccccc2)cs1	-6%	0%	-5%	-4%	7%	1%
CCOc1cccc2cc(C(=O)Nc3nccs3)c(=O)oc12	2.4µM*	-6%	-1%	-3%	0%	2%
COc1ccc(NC(=O)CC2C(=O)N(c3cccc(OC)c3)C(=O)N2Cc2ccc3c(c2)OCO3)cc1 (centres undefined)	0%	.	.	-9%	.	.
CC(C)(C)NC(=O)COC(=O)c1ccccc1OCC(=O)Nc1ccc(Br)cc1	1.1µM*	.	?	.	1%	?
CCOc1ccc(S(=O)(=O)Nc2ccc(-c3ccc(N4CCCC4)nn3)cc2)cc1	0%	.	.	.	.	.
Cc1nn2c(=O)cc(COC(=O)c3ccc(NC(=O)COc4ccc(Cl)cc4)cc3)nc2s1	1%	.	.	.	.	.
c1cc2cc(-c3c(-c4ccc5c(c4)OCO5)noc3-c3ccsc3)ccc2[nH]1	11µM*	.	?	.	15%	?
CN(C)c1cccc(NC(=O)c2ccco2)c1	-17%	-5%	6%	26%	6%	19%
COC(=O)c1c(NC(=O)c2cc(=O)c3cc(C)cc(C)c3o2)sc2c1CCC2	-2%	.	.	-6%	.	.
Cc1ccc(N=c2ssnc2Cl)cc1	21µM*	-1%	7%	-11%	-7%	1%
CCC(C)Nc1ncnc2c1cnn2-c1ccc(F)cc1 (centres undefined)	6.7µM*	.	.	.	.	.
CN(C)CCNc1ncnc2c1cnn2-c1ccc(Cl)cc1	7.6µM*	-1%	?	26%	21µM*	16%
O=[N+]([O-])c1ccc2nc(-c3ccc(Cl)cc3)n(OCc3ccccc3)c2c1	12µM*	-2%	?	2%	?	?
Nc1ccc(F)cc1F	.	.	.	-2%	.	.
CC(C)(C)n1cnc2cc(NC(=O)c3cccs3)ccc21	7.6µM*	-6%	1.3µM*	13µM*	?	2.5µM*
Cc1ccc(Nc2sc(C(=O)c3ccccc3)c(N)c2S(=O)(=O)c2ccccc2)cc1Cl	-2%	.	.	-18%	.	.
Cc1ccc(Cl)cc1N1CCN(CCCNC(=O)Cn2ncc3c([nH]c4ccccc43)c2=O)CC1	0%	.	.	.	.	.
O=C(NCc1ccccc1)c1cccc(COc2cccc(Cl)c2)c1	-12%	-2%	?	19%	1%	?
COc1cc(/C=C/C(=O)c2ccc3c(c2)OCCO3)cc(OC)c1OC	?	.	-14%	.	-6%	-15%
NC(=O)c1c(NC(=O)c2ccc(N3C(=O)CCC3=O)cc2)sc2c1CCCC2	11µM*	.	-3%	.	8%	1%
O=S(=O)(N1CCCCC1)N1CCN(CC(O)COc2ccc3cc(Br)ccc3c2)CC1 (centres undefined)	0%	0%	-12%	-53%	1%	-6%
O=C(/C=C/c1ccc(Cl)cc1)Nc1nccs1	1.3µM*	-8%	0.32µM*	4µM*	?	0.63µM*
